Test results as given in PubChem BioAssay (NCI).
Values joined by “and” are separate entries in the source; they are usually repeats but may differ in a detail not shown here. Identical values can stand only once. This is part of a sample that, as a whole, favours compounds with a hit. Of some 83,000 tested, about 20% had one in any assay.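 Note: values are percent growth. 100 is the growth of untreated cells, values between 100 and 0 indicate rising inhibition; between -100 and 0 indicates cell death.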 A number with no mark means an inactive call. Active and inactive are the calls of the source. Rule for the calls: active = growth percent below 10; inactive = the rest.

Columns and labels:
Assay in all cases: NCI-60 one-dose screen, 48 h (100 = growth as untreated, 0 = no growth, -100 = all killed)
T-47D breast = tested on: T-47D breast
BT-549 breast = tested on: BT-549 breast
MDA-MB-435 melanoma = tested on: MDA-MB-435 melanoma
SW-620 colon = tested on: SW-620 colon
MCF7 breast = tested on: MCF7 breast
HCT-116 colon = tested on: HCT-116 colon
HCC-2998 colon = tested on: HCC-2998 colon
KM12 colon = tested on: KM12 colon

SMILES: COc1ccc(C(=O)/C=C/c2ccc(OCc3cccc(C(F)(F)F)c3)c(OC)c2)cc1OC
- growth (T-47D breast; 10 µM): 54.2%
- growth (T-47D breast; 100 µM): 11.3%
- growth (BT-549 breast; 10 µM): 95.2%
- growth (BT-549 breast; 100 µM): -41.3% (active)
- growth (MDA-MB-435 melanoma; 10 µM): 86.3%
- growth (MDA-MB-435 melanoma; 100 µM): 12%
- growth (SW-620 colon; 10 µM): 59.1%
- growth (SW-620 colon; 100 µM): 6.75% (active)
- growth (MCF7 breast; 10 µM): 40%
- growth (MCF7 breast; 100 µM): 6.42% (active)
- growth (HCT-116 colon; 10 µM): 52.3%
- growth (HCT-116 colon; 100 µM): 3.91% (active)
- growth (HCC-2998 colon; 10 µM): 105%
- growth (HCC-2998 colon; 100 µM): 10.8%
- growth (KM12 colon; 10 µM): 72.5%
- growth (KM12 colon; 100 µM): 12.4%

SMILES: CC/C=C\C/C=C\C[C@H](O)C/C=C1/C(=O)C=C[C@@H]1C/C=C\CCCC(=O)OC
- growth (T-47D breast; 10 µM unless noted): 4.23% (active)
- growth (BT-549 breast; 10 µM unless noted): -14.9% (active)
- growth (MDA-MB-435 melanoma; 10 µM unless noted): -16.4% (active)
- growth (SW-620 colon; 10 µM unless noted): -46.3% (active)
- growth (MCF7 breast; 10 µM unless noted): 2.32% (active)
- growth (HCT-116 colon; 10 µM unless noted): -63.8% (active)
- growth (HCC-2998 colon; 10 µM unless noted): -83.9% (active)
- growth (KM12 colon; 10 µM unless noted): -71.6% (active)

SMILES: CCCCC1COc2cccc3c2N1C=C/C3=C\C(=O)N(C)c1cccc(Cl)c1 (centres undefined)
- growth (T-47D breast; 10 µM unless noted): 88.7%
- growth (BT-549 breast; 10 µM unless noted): 107%
- growth (MDA-MB-435 melanoma; 10 µM unless noted): 101%
- growth (SW-620 colon; 10 µM unless noted): 102%
- growth (MCF7 breast; 10 µM unless noted): 104%
- growth (HCT-116 colon; 10 µM unless noted): 91.2%
- growth (HCC-2998 colon; 10 µM unless noted): 111%
- growth (KM12 colon; 10 µM unless noted): 105%

SMILES: CC1=CC(C)(C)NC(=S)N1c1ccc(Cl)cc1
- growth (T-47D breast; 10 µM unless noted): 92.8% and 87.2%
- growth (BT-549 breast; 10 µM unless noted): 99.1% and 110%
- growth (MDA-MB-435 melanoma; 10 µM unless noted): 101% and 117%
- growth (SW-620 colon; 10 µM unless noted): 100% and 115%
- growth (MCF7 breast; 10 µM unless noted): 101% and 97.3%
- growth (HCT-116 colon; 10 µM unless noted): 99.6% and 89%
- growth (HCC-2998 colon; 10 µM unless noted): 105% and 100%
- growth (KM12 colon; 10 µM unless noted): 101% and 105%

SMILES: CC(C)(C)c1cc(C(C)(C)c2ccccc2)cc(Cc2cc(C(C)(C)c3ccccc3)cc(C(C)(C)C)c2O)c1O
- growth (T-47D breast; 10 µM unless noted): 95.3%
- growth (BT-549 breast; 10 µM unless noted): 93.1%
- growth (MDA-MB-435 melanoma; 10 µM unless noted): 115%
- growth (SW-620 colon; 10 µM unless noted): 104%
- growth (MCF7 breast; 10 µM unless noted): 94.6%
- growth (HCT-116 colon; 10 µM unless noted): 93.1%
- growth (HCC-2998 colon; 10 µM unless noted): 107%
- growth (KM12 colon; 10 µM unless noted): 106%

SMILES: CC(=O)/C=C/c1ccc(OCc2ccc(Cl)cc2)cc1
- growth (T-47D breast; 10 µM): 93.1%
- growth (T-47D breast; 100 µM): 20.2%
- growth (BT-549 breast; 10 µM): 102%
- growth (BT-549 breast; 100 µM): 38%
- growth (MDA-MB-435 melanoma; 10 µM): 94.5%
- growth (MDA-MB-435 melanoma; 100 µM): 23.1%
- growth (SW-620 colon; 10 µM): 104%
- growth (SW-620 colon; 100 µM): 70.4%
- growth (MCF7 breast; 10 µM): 94.2%
- growth (MCF7 breast; 100 µM): 46%
- growth (HCT-116 colon; 10 µM): 90.5%
- growth (HCT-116 colon; 100 µM): 46.1%
- growth (HCC-2998 colon; 10 µM): 101%
- growth (HCC-2998 colon; 100 µM): 60.4%
- growth (KM12 colon; 10 µM): 93.9%
- growth (KM12 colon; 100 µM): 35.3%
